Screens: PubChem, The Scripps Research Institute Molecular Screening Center
PAFAH1B2 FP inh = blocks human PAF acetylhydrolase 1b catalytic subunit 2; recombinant PAFAH1B2, FP-rhodamine activity probe, fluorescence polarization; inhibition, % at 3.39 µM; actives 1.2% (n = 340,000); AID 492953;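 active = inhibition above the mean of all tested compounds plus 3 SD, cut at about 24% in these data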
PAFAH2 inh = inhibitors of human PAFAH2 | Q99487 | recombinant PAFAH2, FP-rhodamine activity probe, fluorescence polarization | inhibition, % at 3.39 µM | actives 0.99% (n = 340,000) | AID 492956;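 active = inhibition above the mean over all tested compounds plus 3 SD, cut at about 30% in these data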;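 also: inhibitors block probe labeling of enzyme so polarization drops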
E coli Lon inh = inhibits E. coli Lon protease | purified E. coli Lon protease, fluorescence polarization | AID 602123 | inhibition, % at 7.94 µM | P0A9M0 | actives 0.42% (n = 360,000); in the data active = inhibition above about 13%, passing the limit was not always enough
Rin1-Abl PPI inh = inhibitors of human Rin1-Abl protein interaction; P00519+Q13671; actives 0.4% (n = 360,000); inhibition, % at 7.35 µM; TR-FRET Rin1/Abl binding, biochemical; in the data active = inhibition above about 5%, passing the limit was not always enough
pPAFAH FP inh = inhibitors of human plasma PAF acetylhydrolase (pPAFAH) | Q13093 | recombinant pPAFAH, FP-rhodamine probe fluorescence polarization | inhibition, % at 3.39 µM | actives 1.5% (n = 330,000) | AID 463082;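 active = inhibition above the mean inhibition across the screen plus 3 SD, cut at about 25% in these data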;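 also: inhibitors block binding of the rhodamine activity-based probe so polarization drops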
Target sequence (Q13093 whole entry, looked up): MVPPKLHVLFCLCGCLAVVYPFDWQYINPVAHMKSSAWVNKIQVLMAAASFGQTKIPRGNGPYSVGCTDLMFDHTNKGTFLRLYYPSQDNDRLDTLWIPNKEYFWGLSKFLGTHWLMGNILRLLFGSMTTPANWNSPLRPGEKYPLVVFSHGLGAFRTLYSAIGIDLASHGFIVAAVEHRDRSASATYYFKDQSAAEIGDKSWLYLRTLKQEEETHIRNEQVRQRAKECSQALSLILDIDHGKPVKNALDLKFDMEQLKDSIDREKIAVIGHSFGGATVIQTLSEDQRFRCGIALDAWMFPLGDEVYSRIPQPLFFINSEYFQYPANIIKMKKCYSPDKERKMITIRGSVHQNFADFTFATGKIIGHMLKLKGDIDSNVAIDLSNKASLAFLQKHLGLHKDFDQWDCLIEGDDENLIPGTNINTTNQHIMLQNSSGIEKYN
PAFAH1B3 FP inh = PAFAH1B3 (human) inhibition | Q15102 | recombinant PAFAH1B3, FP-rhodamine probe, fluorescence polarization | inhibition, % at 3.39 µM | actives 0.28% (n = 340,000);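 active = inhibition above the screen-wide average of all tested compounds plus 3 SD, cut at about 25% in these data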
Target sequence (Q15102 whole entry, looked up): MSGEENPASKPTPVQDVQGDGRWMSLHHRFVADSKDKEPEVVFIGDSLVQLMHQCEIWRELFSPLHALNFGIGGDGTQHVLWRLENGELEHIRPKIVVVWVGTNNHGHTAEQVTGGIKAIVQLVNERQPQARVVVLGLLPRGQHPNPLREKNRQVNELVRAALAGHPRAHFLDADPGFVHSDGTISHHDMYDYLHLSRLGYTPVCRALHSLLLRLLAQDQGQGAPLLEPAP
pPAFAH FP conf = pPAFAH (human) inhibition, confirmed; shares compounds with pPAFAH FP inh; recombinant pPAFAH, FP-Rh probe fluorescence polarization; inhibition, % at 3.39 µM; actives 72% (n = 2,300);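 active = mean inhibition of the triplicate above the hit cutoff set for the earlier primary screen, cut at about 25% in these data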
Large screens that a line does not name were inactive (follow-up assays come after a bar, where shown). Only some compounds are listed: those with a hit (about 3.1% of all), similar ones and a draw of the others.

Cc1cc(OCC(=O)NCc2ccncc2)c2c3c(c(=O)oc2c1)CCC3	none
O=[N+]([O-])c1ccc(NCc2ccccc2)c2nonc12	pPAFAH FP inh 47 (no result: PAFAH1B2 FP inh, PAFAH2 inh, E coli Lon inh, Rin1-Abl PPI inh, PAFAH1B3 FP inh) | pPAFAH FP conf 41
COC(=O)C1=C(c2c(C)noc2C)C[C@@H]2CC[C@H]1N2C(=O)NCc1ccc(C(F)(F)F)cc1	PAFAH1B2 FP inh 24
O=C(O)c1c[nH]c2ccc(S(=O)(=O)N(CCCl)CCCl)cc12	PAFAH1B2 FP inh 37
Cc1ccc(S(=O)(=O)N2Cc3cc(N4CCOCC4)ccc3-n3nncc3C2)cc1	none (no result: PAFAH1B2 FP inh, PAFAH2 inh, pPAFAH FP inh, PAFAH1B3 FP inh)
Cn1cccc1/C=C1/C(=O)NC(=O)N(Cc2ccccc2)C1=O	none
COc1ccc2c3c1OC1[C@H](O)CCC4[C@@H](C2)N(C)CC[C@]314 (stereo partly specified)	pPAFAH FP inh 35 | pPAFAH FP conf inactive
C[C@]12CC[C@@H](O)CC1=CC(=O)C1C2CC[C@]2(C)C(=O)[C@H](O)CC12 (stereo partly specified)	none (no result: PAFAH1B2 FP inh, PAFAH2 inh, pPAFAH FP inh, PAFAH1B3 FP inh)
CCOC(=O)[C@]12Cc3cc(Cl)ccc3[C@H]1N(C(C)C)C(=O)c1ccccc12	none (no result: PAFAH1B2 FP inh, PAFAH2 inh, Rin1-Abl PPI inh, pPAFAH FP inh, PAFAH1B3 FP inh)
C=C(C)CC1(CC)C(=O)NC(=S)NC1=O	none (no result: PAFAH1B2 FP inh, PAFAH2 inh, pPAFAH FP inh, PAFAH1B3 FP inh)
COC(=O)[C@@H]1N=C(c2ccc(OC)cc2)O[C@]12C(=O)N(C)c1ccc(Cl)cc12	none (no result: PAFAH1B2 FP inh, PAFAH2 inh, Rin1-Abl PPI inh, pPAFAH FP inh, PAFAH1B3 FP inh)
O=P(Oc1ccccc1)(Oc1ccccc1)C(Nc1ccccc1)c1ccccc1 (stereo unspecified)	none
COc1cc2c(cc1OC)-c1c(OC)c(OC)c(OC)c3ccnc(c13)C2=O	pPAFAH FP inh 38 (no result: PAFAH1B2 FP inh, PAFAH2 inh, E coli Lon inh, Rin1-Abl PPI inh, PAFAH1B3 FP inh) | pPAFAH FP conf inactive
O=c1[nH]c(=S)[nH]c(O)c1N=Nc1cc(S(=O)(=O)Nc2ccc(Cl)cc2)ccc1Cl	pPAFAH FP inh 49, PAFAH1B3 FP inh 43 | pPAFAH FP conf 95
CC(=O)N1Cc2cnnn2-c2ccccc2C1C#N (stereo unspecified)	none (no result: pPAFAH FP inh)
CC(=O)N1CCN(c2ccc(N=Cc3c(O)n(-c4ccc(Cl)cc4)c(=O)[nH]c3=O)cc2)CC1	pPAFAH FP inh 40.6 | pPAFAH FP conf inactive
O=c1[nH]c(=S)n(-c2ccc(Br)cc2)c(O)c1C=Nc1ccc(N2CCOCC2)cc1	pPAFAH FP inh 57.0 | pPAFAH FP conf 33.5
O=C(Nc1ccc(F)cc1)N1Cc2ccccc2-n2nncc2C1	none (no result: PAFAH1B2 FP inh, PAFAH2 inh, pPAFAH FP inh, PAFAH1B3 FP inh)
O=c1[nH]c2ccccc2n1C1CCN(C(CCc2ccccc2)c2nnnn2C2CCCC2)CC1 (stereo unspecified)	none (no result: PAFAH1B2 FP inh, PAFAH2 inh, pPAFAH FP inh, PAFAH1B3 FP inh)
O=c1[nH]c(=S)n(-c2ccccc2F)c(O)c1C=Nc1ccc(N2CCOCC2)cc1	PAFAH2 inh 33, pPAFAH FP inh 29
Cc1ccc2c(c1Cl)NC(C(=O)O)C1CC(Sc3ccccc3[N+](=O)[O-])C(Cl)C21 (stereo unspecified)	PAFAH2 inh 42.9, pPAFAH FP inh 49.0 | pPAFAH FP conf 42.2
Cc1ccc(-n2c(=O)[nH]c3ccccc3c2=O)cc1[N+](=O)[O-]	none (no result: PAFAH1B2 FP inh, PAFAH2 inh, pPAFAH FP inh, PAFAH1B3 FP inh)
CCN(CC)c1ccc(N=Cc2c(O)n(-c3ccc(OC)cc3)c(=O)[nH]c2=O)cc1	pPAFAH FP inh 25
Cc1ccccc1N1C(=O)/C(=C/c2ccco2)C(=O)NC1=S	pPAFAH FP inh 91 (no result: PAFAH1B2 FP inh, PAFAH2 inh, E coli Lon inh, Rin1-Abl PPI inh, PAFAH1B3 FP inh)
CCCCCN1C(=O)c2cc(OC)ccc2[C@@]2(C(=O)OCC)Cc3cc(Cl)ccc3[C@@H]12	none (no result: PAFAH1B2 FP inh, PAFAH2 inh, Rin1-Abl PPI inh, pPAFAH FP inh, PAFAH1B3 FP inh)
COC(=O)C1=C(C(=O)OC)C2OC1c1cc3ccccc3cc12	none (no result: pPAFAH FP inh)
Cn1c(O)c(C(=Nc2ccccc2)SCc2ccc(Cl)cc2)c(=O)n(C)c1=O	PAFAH1B2 FP inh 26
O=C1NC(=O)N(Cc2ccc(F)cc2)C(=O)/C1=C\C=C\c1ccco1	PAFAH1B2 FP inh 30, pPAFAH FP inh 36 | pPAFAH FP conf inactive
CC(C)c1ccc(N2C(=O)NC(=O)/C(=C/C=C/c3ccco3)C2=O)cc1	pPAFAH FP inh 43 | pPAFAH FP conf inactive
O=C(c1cc(Cl)cc(Cl)c1)N1Cc2ccccc2-n2nncc2C1	none (no result: PAFAH1B2 FP inh, PAFAH2 inh, pPAFAH FP inh, PAFAH1B3 FP inh)
Cn1c(O)c(C(=N)COc2ccccc2)c(=O)n(C)c1=O	none
COc1ccc(OC)c(N2C(=O)NC(=O)/C(=C\c3ccc([N+](=O)[O-])s3)C2=O)c1	PAFAH1B2 FP inh 47.0, PAFAH2 inh 54.3, pPAFAH FP inh 63.5, PAFAH1B3 FP inh 60.7 | pPAFAH FP conf 69.3
CC(=O)OC1C(O)C2=C3C4(C)C1C(C)(C)C(=O)CC4C3(O)C(OC(C)=O)C1(CC1C)C2=O (stereo unspecified)	none (no result: PAFAH1B2 FP inh, PAFAH2 inh, Rin1-Abl PPI inh, pPAFAH FP inh, PAFAH1B3 FP inh)
CCCC1(CC(C)C)C(=O)NC(=S)NC1=O	none (no result: pPAFAH FP inh)
CCN(CC)c1ccc(/C=C2\C(=O)NC(=O)N(Cc3ccco3)C2=O)cc1	none
Nc1ccc(CCN2CCN(c3cccc(C(F)(F)F)c3)CC2)cc1	none
CCC1([N+](=O)[O-])COP(N)(=O)OC1 (stereo unspecified)	none (no result: pPAFAH FP inh)
O=C(COC(=O)Cc1ccccc1)Nc1ncc(Cl)cc1Cl	pPAFAH FP inh 35.2 | pPAFAH FP conf inactive
Cc1cc(C)cc(-n2c(O)c(C=Nc3ccc(N4CCOCC4)cc3)c(=O)[nH]c2=S)c1	none
O=P(O)(Oc1ccccc1)OC(c1ccccc1)C(F)(F)C(F)(F)F (stereo unspecified)	PAFAH1B2 FP inh 77
Cc1cccc(N=Cc2c(O)n(-c3ccccc3C)c(=O)[nH]c2=O)c1	none
O=C1NC(=O)N(c2ccccc2)C(=O)/C1=C\c1ccc([N+](=O)[O-])s1	pPAFAH FP inh 56.3 (no result: PAFAH1B2 FP inh, PAFAH2 inh, E coli Lon inh, Rin1-Abl PPI inh, PAFAH1B3 FP inh) | pPAFAH FP conf 45.8
CC(C)c1ccc(-n2c(O)c(/C=N/NC(=O)c3ccccc3O)c(=O)[nH]c2=S)cc1	pPAFAH FP inh 47 | pPAFAH FP conf 45
C=CCn1c(O)c(C=Nc2ccc(N(CC)CC)cc2)c(=O)[nH]c1=O	pPAFAH FP inh 43 | pPAFAH FP conf inactive
FC(F)(F)c1ccc2c(c1)N(CCCN1CCN(CCCl)CC1)c1ccccc1S2	pPAFAH FP inh 37.7 | pPAFAH FP conf 31.0
N#Cc1ccccc1Cn1cc(C(=O)c2ccco2)c2ccccc21	pPAFAH FP inh 72.3 | pPAFAH FP conf 76.7
O=C(Cc1ccc(N(CCCl)CCCl)cc1)NC(Cc1ccc(Cl)cc1)C(=O)O (stereo unspecified)	PAFAH1B2 FP inh 60
CCCCN1C(=O)/C(=C/c2ccc(N(C)C)cc2)C(=O)N(Cc2ccco2)C1=O	pPAFAH FP inh 36 | pPAFAH FP conf inactive
O=C1c2cccc(N3CCNCC3)c2C2CCCCN12 (stereo unspecified)	none (no result: PAFAH1B2 FP inh, PAFAH2 inh, pPAFAH FP inh, PAFAH1B3 FP inh)
N/C(=N\N=C/c1ccc(-c2ccc(O)c(C(=O)O)c2)o1)N[N+](=O)[O-]	pPAFAH FP inh 50, PAFAH1B3 FP inh 30 | pPAFAH FP conf 35
Cc1cc(OCC(=O)NC(Cc2ccc(Cl)cc2)C(=O)O)c2c3c(c(=O)oc2c1)CCCC3 (stereo unspecified)	PAFAH1B2 FP inh 30
Cc1ccccc1-n1c(O)c(C=Nc2ccc(N(C)C)cc2)c(=O)[nH]c1=O	pPAFAH FP inh 46 | pPAFAH FP conf inactive
CN1CCC(c2c[nH]c3ccccc23)C1 (stereo unspecified)	pPAFAH FP inh 44 | pPAFAH FP conf inactive
O=C(c1ccco1)c1cn(Cc2ccccc2Cl)c2ccccc12	pPAFAH FP inh 73.7 | pPAFAH FP conf 75.9
CCCCn1c(C)c(C(=O)OCC)c2c(CN3CCCC3)c(O)ccc21	pPAFAH FP inh 27
